# Reference: PubChem BioAssay AID1476 (National Center for Advancing Translational Sciences (NCATS), 2009)
# In all, about 200,000 compounds went through this assay and about 4,500 (2.2%) were called active. Inconclusive results (about 12%) are left out. The sample holds actives, similar compounds and a random draw of the others, so the mix is not that of the screen. Calls come from the whole dose curve; as a rule, active = well fitted inhibition curve with a large enough effect; inconclusive = small, poorly fitted or top-dose-only effect, or effect the other way; inactive = flat fitted curve, though single readings scatter.
# Target: Cruzipain (Trypanosoma cruzi) (UniProt P25779)
# Sequence (P25779 123-467 limits assumed): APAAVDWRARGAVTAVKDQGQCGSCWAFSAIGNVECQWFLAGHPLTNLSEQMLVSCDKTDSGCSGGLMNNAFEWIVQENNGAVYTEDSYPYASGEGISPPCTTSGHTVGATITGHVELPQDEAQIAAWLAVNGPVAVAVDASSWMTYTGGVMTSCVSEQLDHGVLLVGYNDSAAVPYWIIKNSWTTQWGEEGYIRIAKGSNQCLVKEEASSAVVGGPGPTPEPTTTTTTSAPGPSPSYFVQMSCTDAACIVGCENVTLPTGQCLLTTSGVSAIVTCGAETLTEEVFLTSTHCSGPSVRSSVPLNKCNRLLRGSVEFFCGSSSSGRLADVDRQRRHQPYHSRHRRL
# Assay: qHTS Assay for Promiscuous and Specific Inhibitors of Cruzain (without detergent); note: nearly all actives have a fitted effect of over 40% in size;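 for max response, negative = inhibition: plate controls were enzyme without inhibitor for no effect and buffer without enzyme for full effect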
# Settings: purified cruzain, Z-FR-AMC fluorescence, no detergent
# Procedure, shortened: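 Detergent-free condition (0.00005% Triton X-100) in acetate buffer pH 5.5 with DTT. 1.5 nM enzyme and compound were pre-mixed 15 min, then 2 uM Z-FR-AMC substrate added; reaction progress from fluorescence change between first and third reads (60 s).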
# Potency is the fitted concentration of half-maximal effect.
SMILES,"max response, negative = inhibition",Potency
O=C1N/C(=C/c2cccn2-c2ccccc2)C(=O)N1c1cccc(Cl)c1,–,10 µM (active)
O=c1[nH]c2cc(Br)ccc2n2cccc12,11.1% (inactive),–
COc1cc2nc(NCC(C)c3ccccc3)n3nc(-c4ccccc4)nc3c2cc1OC (configuration not stated),5.17% (inactive),–
Cc1cc(C)cc(NS(=O)(=O)c2cc3c(cc2C)NC(=O)CO3)c1,6.94% (inactive),–
COc1ccc(CC(=O)Nc2nnc3n2CCS3)cc1OC,3.34% (inactive),–
Cc1ccc(NC(=O)Cc2ccc(NC(=O)N3CCCCc4ccccc43)cc2)cc1,16.9% (inactive),–
C/C(=N\NC(=O)CNC(=O)C(c1ccccc1)c1ccccc1)c1ccc(C)cc1,–,12.6 µM (active)
Nc1nc(N)c2[nH]c(CNc3ccc(C(=O)O)cc3)nc2n1,–,3.98 µM (active)
CCN(CC)S(=O)(=O)c1ccc2c(c1)N(CC(=O)NCC(C)c1ccccc1)C(=O)CO2 (configuration not stated),13.8% (inactive),–
COc1cc2c(cc1OC)C(Nc1ccc(S(N)(=O)=O)cc1)=NC(C)(C)C2,5.29% (inactive),–
Cc1ccc(CN(C(=O)c2ccccc2[N+](=O)[O-])c2ccccn2)cc1,-9.11% (inactive),–
Cc1cc(C)c(/C=C/c2onc(C)c2S(=O)(=O)N2CCC(C(=O)Nc3ccc(Cl)cc3C)CC2)c(C)c1,0.507% (inactive),–
Cc1ccc2c(c1)N(C(=O)CCC(=O)NCc1ccccc1F)CC(C)O2 (configuration not stated),2.02% (inactive),–
COc1cc(NS(=O)(=O)c2ccc3c(c2)OCC(C(=O)N2CCCC2)O3)cc(OC)c1 (configuration not stated),1.72% (inactive),–
CCOC(=O)c1[nH]c(C)c(CCC(=O)N2CCN(c3ccccc3)CC2)c1C,6.86% (inactive),–
Cc1[nH]c2ccccc2c1/C=N/NC(=O)CNC(=O)c1ccc2c(c1)OCO2,-1.52% (inactive),–
CCCc1nc2ccccc2c(C(=O)OCC(=O)c2ccc3c(c2)NC(=O)CO3)c1CC,-2.97% (inactive),–
O=C1/C(=C/c2ccc3c(c2)OCO3)CCC/C1=C\c1ccc2c(c1)OCO2,-11.7% (inactive),–
CCCCCN1CC(O)=C(c2nc(-c3ccc(Cl)cc3)cs2)C1=N,–,5.01 µM (active)
Cc1ccc(OCC(=O)Nc2ccc(OCc3cc(=O)n4c(C)csc4n3)cc2)cc1C,-9.52% (inactive),–
COc1ccc(Cc2nnc(NC(=O)Cc3cccs3)s2)cc1,–,20 µM (active)
c1ccc(-c2csc(N3CCc4ccccc4C3)n2)cc1,–,25.1 µM (active)

SMILES,"max response, negative = inhibition",Potency
COc1c(Cl)cc(C(=O)N(Cc2ccccc2F)C2CCS(=O)(=O)C2)cc1Cl (configuration not stated),6.06% (inactive),–
O=C(COC(=O)c1c2c(nc3ccccc13)/C(=C\c1cccs1)CCC2)Nc1ccccc1Cl,–,31.6 µM (active)
Cc1ccc(C(=O)COC(=O)c2cccc(N3C(=O)c4c(C)nc5ccccc5c4C3=O)c2)cc1C,–,7.94 µM (active)
CC(C)NS(=O)(=O)c1ccc(OCC(=O)Nc2ccc3c(c2)OCCO3)cc1,5.06% (inactive),–
COc1ccc(C(F)(F)F)cc1NC(=O)c1sc2nc(-c3cccs3)ccc2c1N,-12.3% (inactive),–
CC(=O)c1ccc(N2CCN(C3C(=O)c4ccccc4N3C(C)=O)CC2)cc1 (configuration not stated),6.9% (inactive),–
Cc1ccc(O)c(NC(=O)COc2cc(C)ccc2C)c1,–,31.6 µM (active)
O=C(CCS(=O)(=O)c1cc(Br)cc2c1N(C(=O)C1CC1)CC2)Nc1ccc(Br)cc1F,-5.03% (inactive),–
CCc1ccccc1NC(=O)c1ccc2nc(CCc3ccccc3)oc2c1,1.42% (inactive),–
CCOc1ccccc1NC(=O)C1CCCN(S(=O)(=O)c2cn(C)cn2)C1 (configuration not stated),-18.2% (inactive),–
CC(C)C[C@H](NC(=O)[C@@H]1O[C@H]1C(=O)O)C(=O)NCCCCN=C(N)N,–,0.0316 µM (active)
c1ccc(CSc2ncnc3c2sc2nc(N4CCOCC4)c4c(c23)CCCC4)cc1,–,3.16 µM (active)
CCCCCN1CC(O)=C(c2ccccc2)C1=N,-0.607% (inactive),–
O=C(COC(=O)/C(=C/c1cccs1)c1cccs1)NCc1ccccc1Cl,3.79% (inactive),–
COc1ccccc1Nc1c2c(nc3ccc(NC(=O)/C=C/c4cc(OC)c(OC)c(OC)c4)cc13)CCCC2,-4.58% (inactive),–
COc1cc(OC)c(NC(=O)Cc2ccc(-n3c(C)nc4cccnc43)cc2)cc1Cl,4.77% (inactive),–
COc1ccc(N2C(=O)CS(=O)(=O)C23C(=O)N(Cc2ccc(C)cc2)c2ccccc23)cc1Cl (configuration not stated),–,2.51 µM (active)
O=C(CCCCn1c(=O)c2ccccc2n(CC(=O)Nc2cccc(C(F)(F)F)c2)c1=O)NCc1ccc2c(c1)OCO2,16.7% (inactive),–
O=C(/C=C/c1ccco1)Nc1ccc(Oc2ccccc2)cc1,-5.89% (inactive),–
O=C(Nc1cccc(Cl)c1)c1csnn1,-5.33% (inactive),–
Cc1ccc(OCc2nnc(NC(=O)OCC(C)C)s2)cc1,–,20 µM (active)
COc1ccc(OC)c(NC(=O)Cn2c(=O)n(Cc3ccccc3)c(=O)c3ccccc32)c1,-9.43% (inactive),–

SMILES,"max response, negative = inhibition",Potency
CC(NC(=S)Nc1ccc(S(N)(=O)=O)cc1)c1ccc2c(c1)OCO2 (configuration not stated),-22.3% (inactive),–
O=C(Nn1c(-c2ccccc2)nc2ccccc2c1=O)c1ccc([N+](=O)[O-])cc1,8.42% (inactive),–
Cc1ccc(NC(=S)NC2CCCC2)cc1,-5.53% (inactive),–
Cc1ccc(C)c(N2CCN(C(=O)CN3C(=O)COc4ccc(S(=O)(=O)N5CCCCCC5)cc43)CC2)c1,-9.73% (inactive),–
O=C(CCc1nc2ccccc2c(=O)[nH]1)OCC(=O)c1cccc(Cl)c1,-3.88% (inactive),–
Cc1noc(/C=C/c2ccco2)c1S(=O)(=O)N1CCC(C(=O)N2CCc3ccccc32)CC1,–,15.8 µM (active)
Cc1ccc(S(=O)(=O)N(Cc2nc(-c3ccc(Cl)cc3)no2)C2CCCCC2)cc1,-17.5% (inactive),–
Cc1cccc(C(=O)N2CCc3cc(CNC(=O)Cc4ccc(F)cc4)ccc32)c1,-5.89% (inactive),–
O=C(Nc1cc(Cl)cc(Cl)c1)c1ccc2c(c1)N(Cc1cccc(Cl)c1)C(=O)c1ccccc1S2=O (configuration not stated),-5.94% (inactive),–
O=C(CCn1c(SCC(=O)c2ccccc2)nc2ccccc2c1=O)NCc1ccc(F)cc1,-24.2% (inactive),–
CCc1cccc(C)c1NS(=O)(=O)c1ccc(-c2cc(C)no2)s1,-2.03% (inactive),–
CCc1ccc(CN(Cc2ccco2)C(=O)COc2ccc(Cl)c(C)c2)cc1,-28.4% (inactive),–
Cc1ccc(NC(=O)CCCn2c(=O)c3cccn3c3ccccc32)cc1Cl,8.76% (inactive),–
O=C(Nn1c(SCc2ccc([N+](=O)[O-])cc2)nc2ccccc2c1=O)c1ccc(F)cc1,–,10 µM (active)
CCOCc1nnc(NC(=O)CSc2ccc(C)cc2)s1,1.04% (inactive),–
COc1cc(/C=N/NC(=O)Nc2ccccc2)ccc1OCCOc1ccccc1C,–,25.1 µM (active)
C/C(=N\NC(=O)Cc1ccc(F)cc1)c1ccc(F)cc1,11.2% (inactive),–
CCOc1ccc(S(=O)(=O)c2cn(Cc3ccccc3)c3ccc(OCC)cc3c2=O)cc1,-17.9% (inactive),–
CCCCN1CC(c2nc3ccccc3n2CCCCOc2ccc(C)cc2C)CC1=O (configuration not stated),1.93% (inactive),–
CCOc1ccc(N(CC)S(=O)(=O)N2CCCC(C(=O)NCc3ccc(Cl)cc3)C2)cc1 (configuration not stated),19.9% (inactive),–
Cc1cccc(CC(=O)N2CCN=C2SCc2ccc([N+](=O)[O-])cc2)c1,-7.03% (inactive),–
O=C(NC1CC(=O)N(c2ccc(F)cc2)C1)c1cccs1 (configuration not stated),8.85% (inactive),–

SMILES,"max response, negative = inhibition",Potency
Cc1nnc(NC(=O)/C=C/c2ccco2)s1,-4.39% (inactive),–
CCCCSc1ncnc2c1sc1nc(N3CCOCC3)c3c(c12)CCCC3,3.5% (inactive),–
COc1ccc(C(=O)Nc2cc(C)ccc2NC(=O)COc2ccccc2)cc1,2.68% (inactive),–
COc1ccc(Nc2nc(-c3ccccc3)cs2)cc1,-15.9% (inactive),–
Cc1noc(/C=C/N(C)C)c1S(=O)(=O)N1CCCC(C(=O)NCc2ccco2)C1 (configuration not stated),14.2% (inactive),–
COc1ccc(NC(=O)Cn2c(=O)n(Cc3ccco3)c(=O)c3ccccc32)cc1,-4.83% (inactive),–
CC1=C(C(=O)OCc2ccc(C)cc2)C(c2ccccc2Cl)CC(=O)N1 (configuration not stated),4.48% (inactive),–
CCSc1nnc(NC(=O)c2ccc(C)cc2)s1,–,0.631 µM (active)
O=C1C2N=NN(CC(=O)N3N=C(c4cccc5ccccc45)CC3c3ccccc3)C2C(=O)N1c1ccccc1 (configuration not stated),–,5.01 µM (active)
Cc1ccc(-n2nc3ccc(NC(=O)/C=C/c4ccco4)cc3n2)cc1C,–,12.6 µM (active)
COc1cc(/C=N/O)ccc1OCc1ccc([N+](=O)[O-])cc1,0.78% (inactive),–
CCCCCC(=O)Nc1ccc(C(=O)N/N=C/c2ccc([N+](=O)[O-])cc2)cc1,-23.1% (inactive),–
Cc1oc(-c2ccccc2F)nc1CN1CCC(C(=O)NCCc2ccc(Cl)cc2)CC1,1.36% (inactive),–
Cc1ccc(C)c(NC(=O)CSC2=Nc3ccccc3N=C(c3ccc(F)cc3)C2)c1,1.61% (inactive),–
COC(=O)c1ccccc1NC(=O)c1cnn(-c2ccc(F)cc2)c1-n1cccc1,3.91% (inactive),–
O=C(OCc1nc2ccccc2[nH]1)C1CCCCC1,6.92% (inactive),–
CCOC(=O)c1cc(-c2ccccc2)n(-c2cccc(C(=O)Nc3cc(OC)cc(OC)c3)c2)c1C,-4.47% (inactive),–
Cc1ccc(-c2nc3cccc(C)n3c2Nc2ccc3c(c2)OCCO3)cc1,-0.169% (inactive),–
C/C(=N\NC(=O)c1nc(C)cc(C)n1)c1ccccc1,4.34% (inactive),–
COc1cc2c(cc1/C=C1/NC(=O)N(c3ccccc3)C1=O)OCO2,-27.8% (inactive),–
CCSc1nnc(NC(=O)Cc2ccccc2OC)s1,0.739% (inactive),–
